# Most compounds without a hit are left out; they make up all but 2.4% or so of the library.
# D2 PAM-1 – HTS Assay for Positive Allosteric Modulators of the Human D2 Dopamine Receptor: Primary Screen for Potentiators; D(2) dopamine receptor (Homo sapiens), P14416; HEK293 T-REx D2, calcium flux, EC20 dopamine potentiation; potentiation, % at 10 µM; 340,000 tested, 0.34% active;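 active means potentiation over 3 SD above the plate norm, cut at about 30% in these data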; further: 0% is about no effect
# Target sequence (P14416 whole entry, looked up): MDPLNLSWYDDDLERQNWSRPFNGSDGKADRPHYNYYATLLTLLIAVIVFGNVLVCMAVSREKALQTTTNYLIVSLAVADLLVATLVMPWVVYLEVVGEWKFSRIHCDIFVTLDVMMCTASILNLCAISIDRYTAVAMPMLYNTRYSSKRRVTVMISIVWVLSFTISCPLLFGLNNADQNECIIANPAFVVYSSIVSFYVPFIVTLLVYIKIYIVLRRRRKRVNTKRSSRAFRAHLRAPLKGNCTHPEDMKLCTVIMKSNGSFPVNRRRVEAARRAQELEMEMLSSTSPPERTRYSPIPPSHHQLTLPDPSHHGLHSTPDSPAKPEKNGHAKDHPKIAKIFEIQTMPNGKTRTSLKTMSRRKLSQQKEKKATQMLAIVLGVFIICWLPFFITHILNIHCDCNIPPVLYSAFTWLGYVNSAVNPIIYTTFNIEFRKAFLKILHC
#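 Potentiation of an EC20 dopamine calcium response is measured in a force-coupled, tetracycline-inducible Hek293 Trex D2 line. Compound-only kinetic reads over 180 s flag agonists before dopamine addition.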
# D2 antag – HTS Assay for Allosteric Antagonists of the Human D2 Dopamine Receptor: Primary Screen for Antagonists. AID 485344, 2010. D(2) dopamine receptor (Homo sapiens), P14416. HEK293 TREx D2 cells, calcium flux, dopamine EC80. inhibition, % at 10 µM. 340,000 tested, 2% active; in the data active means inhibition above about 30%; inactive means below that, where a call was filed; further: 0% is about no effect
#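 Dopamine at EC80 is the agonist stimulus; test compounds precede it by 180 s. Calcium flux read kinetically in a force-coupled, inducible HEK293 T-REx D2 cell line.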
# D2 ag-1 – HTS Assay for Allosteric Agonists of the Human D2 Dopamine Receptor: Primary Screen for Agonists | D(2) dopamine receptor (Homo sapiens), P14416 | HEK293 T-REx D2 cells, calcium flux agonist mode | activation, % at 2 µM | 340,000 tested, 0.53% active | AID 485358, 2010;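 active means activation over 3 SD above normal in the single-dose calcium agonist read, cut at about 30% in these data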; further: 0% is about no effect
#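 Agonism is scored from calcium flux in a force-coupled, inducible HEK293 cell line expressing D2, read kinetically for 180 s after compound addition against dopamine controls.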
# D2 PAM-2 – Beta-Arrestin HTS for Positive Allosteric Modulators of the Human D2 Dopamine Receptor: Potentiators; D(2) dopamine receptor (Homo sapiens), P14416; DiscoveRx D2 beta-arrestin cells, luminescence, 90 min; 100% = 57 uM dopamine signal; potentiation, % (test concentration not listed); 360,000 tested, 0.23% active; in the data active means potentiation above about 50%; inconclusive means mostly about 30% to 49%
#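 PathHunter beta-arrestin assay in DiscoveRx D2 cells. Compounds were added with an EC20 of dopamine (50 nM final) for 90 min at 37 deg C. Luminescence was read 1 h after detection reagent, with 57 uM dopamine as the EC100 control.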
# D2 ag-2 – Beta-Arrestin HTS for Positive Allosteric Modulators of the Human D2 Dopamine Receptor: Agonists | activation, % (test concentration not listed) | AID 624465, 2012 | D(2) dopamine receptor (Homo sapiens), P14416 | DiscoveRx PathHunter D2 beta-arrestin, luminescence, 90 min; 100% = 57 uM dopamine signal | 360,000 tested, 0.084% active; in the data active means activation above about 40%; inconclusive means between about 15% and that limit
#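 DiscoveRx PathHunter D2 beta-arrestin cells (2,100/well) attached overnight, then compound-stimulated 90 min at 37 C in HBSS/10 mM HEPES/0.1% Tween-20 buffer; beta-galactosidase complementation read by luminescence after 1 h at ambient temperature. Dopamine 57 uM final (EC100) as control.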
# D3 ag – qHTS of D3 Dopamine Receptor Agonist: D3 Dopamine Receptor B-arrestin Agonist Confirmatory Assay | DiscoveRx D3 beta-arrestin cells, luminescence, 90 min | shares compounds with D2 ag-1 | 2,300 tested, 4% active | AID 720506, 2013 | Potency, µM (top dose mostly 76.9 µM), without a hit: at the top dose activation, usual class: activators;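 further: potency means the concentration at half of the fitted maximal effect; 100% = dopamine control response; nearly all actives have a fitted effect of over 70% in size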
# D2 ag-3 – qHTS of D3 Dopamine Receptor Agonist: D2 Dopamine Receptor B-arrestin Agonist Counterscreen. Potency, µM (doses to about 76.9 µM), for inactives: at the top dose activation, usual class: activators. shares compounds with D2 ag-1. AID 720507, 2013. DiscoveRx PathHunter D2 beta-arrestin, luminescence, 90 min; response scale: percent relative to full dopamine signal. 2,300 tested, 5.9% active; further: potency means the concentration at half of the fitted maximal effect; % of control where 0% means no effect; nearly all actives have a fitted effect of over 70% in size
# * hit, by the source's call; ? = inconclusive; . = not tested or not shown. Unless noted, the call rests on the fitted dose curve; in most records, active means well fitted activation curve with a large enough effect; inconclusive means small, poorly fitted or top-dose-only effect; inactive means flat fitted curve, though single readings scatter.
SMILES,D2 PAM-1,D2 antag,D2 ag-1,D2 PAM-2,D2 ag-2,D3 ag,D2 ag-3
COC(=O)c1ccc(C(=O)OC)c(NC(=S)N2CCN(c3ccccn3)CC2)c1,-8,15,51*,1,1,6%,2%
Cn1nnnc1SCCCNCc1ccccc1OCc1ccccc1F,-28,.,-1,.,.,.,.
O=C(CCN1CCN(S(=O)(=O)c2ccc(Cl)cc2)CC1)Nc1ccc(F)cc1,11,.,.,-8,-1,.,.
Cc1ccc(-c2nn(-c3cccc([N+](=O)[O-])c3)c3c2cnc2ccc(F)cc23)cc1,3,.,.,.,.,.,.
CCN(Cc1ccccc1)C1CCN(Cc2ccc(SC)cc2)CC1,.,.,.,-13,-2,.,.
O=C(NC1CCCCC1)c1cc(C2CC2)nn1-c1ccccc1,.,.,.,2,14,3%,11%
COC(=O)[C@H](Cc1ccccc1)NS(=O)(=O)N[C@@H](Cc1ccccc1)C(=O)OC,-9,-8,5,-4,-2,-6%,-1%
CC1(C)C2CCC(C2)C1(C)NC(=O)CNCc1cccs1 (configuration not stated),-11,28,24,5,12,-7%,27%
O=C(Nc1nccs1)c1cccnc1,-7,12,1,-5,-2,-4%,-1%
CCO[C@H]1OC(C(=O)Nc2ccccc2)=C[C@@H](c2csc3ccccc23)[C@@H]1CCCO,3,-17,0,-1,-1,.,.
O=C(CN1C(=O)C(=O)c2ccccc21)c1ccccc1,-4,3,-2,-5,-17,.,.
CCN1CCN(c2ccc(S(=O)(=O)N3CCOCC3)cc2NC(=O)C(C)Oc2ccc(F)cc2)CC1 (configuration not stated),8,1,0,-7,4,-11%,-2%
CCOC(=O)CNC(=O)CSc1nnc(-c2ccco2)n1Cc1ccco1,0,3,-1,-6,1,.,.
Cc1[nH]c2ccccc2c1C(=O)CN1C(=O)C(=O)N(C2CCCC2)C1=O,6,-3,0,-2,0,-15%,-5%
O=C(CN1CCN(c2ccccn2)CC1)Nc1ccccc1Br,-21,38*,47*,10,?,-3%,19%
COc1ccccc1NS(=O)(=O)c1ccc(NC(=O)c2nc3nc(C)cc(C(F)F)n3n2)cc1,9,39*,-2,0,-3,-5%,1%
Cc1cccc(NC(=O)COc2coc(CN3CCN(c4ccccc4)CC3)cc2=O)c1C,-14,5,43*,-3,?,-4%,24%
OC(c1ccccc1)C1CN(Cc2ccccc2)CCC1(O)c1ccccc1 (configuration not stated),-15,-8,1,-34,-2,.,.
O=C1C2CCCN2C(=O)N1CCCN1CCN(c2cccc(Cl)c2)CC1 (configuration not stated),-29,31*,26,-24,2,-13%,0%
Cc1cccc(Cn2cc(C(=O)Nc3ccc(S(N)(=O)=O)cc3)ccc2=O)c1,-6,.,.,.,.,.,.
COc1ccc(NS(=O)(=O)c2cc(C(=O)N3CCC3)ccc2C)cc1,-12,29,25,-4,10,-3%,9%
O=C(COC(=O)c1ccc(O)cc1)Nc1cc(C(F)(F)F)ccc1Cl,-3,0,3,-4,6,.,.
O=C(Cn1c(=O)c2cccn2c2ccc(F)cc21)NCCCN1CCN(c2ccccc2F)CC1,-19,82*,79*,-34,?,4%,?
O=C(Nc1ccc(F)c(Cl)c1)c1ccc2c(c1)OCO2,-15,-9,1,-3,0,.,.
CCN1C(=O)[C@H]2[C@@H](c3ccc(C)cc3)N3C(=O)N(c4ccc(C)cc4)C(=O)[C@@]3(Cc3ccc(Cl)cc3)[C@H]2C1=O,-11,-18,45*,2,-3,-10%,-4%
SMILES,D2 PAM-1,D2 antag,D2 ag-1,D2 PAM-2,D2 ag-2,D3 ag,D2 ag-3
CCOCCCNC(=S)N1CCN(c2nc(-c3ccccc3)cs2)CC1,.,.,.,-3,-5,.,.
CCn1c(Cc2ccccc2)nnc1SCC(=O)NC(C)(C)C,8,8,0,-1,-2,.,.
Cc1nnc(N2C(=O)C(O)=C(C(=O)c3ccco3)C2c2ccc(F)cc2)s1 (configuration not stated),5,-19,17,-2,-4,-6%,-3%
CCC1CCCCN1CCCNC(=O)CSc1nc2nc(C)c(Cc3ccccc3)c(C)n2n1 (configuration not stated),8,-24,1,-10,-2,.,.
CCN(C(=O)c1cn(CC)c(=O)c2cc(OC)c(OC)cc12)c1ccc(C)c(C)c1,1,.,-3,.,.,.,.
O=C(c1ccnc(Cl)c1)N1CCCC(N2CCN(c3ccccc3F)CC2)C1 (configuration not stated),-6,25,24,0,3,19%,19%
CCOC(=O)C1(C(F)(F)F)N=C(C(F)(F)F)Nc2cc(C)c(C)cc21 (configuration not stated),-16,-9,29,0,-1,5%,-6%
Cc1ncoc1C(=O)N1CCCC(N2CCN(c3ccccc3F)CC2)C1 (configuration not stated),-12,1,36*,-26,-3,-14%,-2%
CCOC(=O)COc1ccc(C)cc1C(=O)c1ccn2nc(-c3ccc(Cl)cc3)cc2n1,10,.,1,.,.,.,.
CCc1ccc(N2CCn3c2nc2c3c(=O)n(CCc3ccccc3)c(=O)n2C)cc1,12,.,0,.,.,.,.
O=C(CCc1ccc(O)c(O)c1)N/N=C/c1cc2c(cc1[N+](=O)[O-])OCO2,-1,-5,1,2,?,.,.
Cc1c2cnn(-c3ccccc3)c(=O)c2c(C)n1CCCC(=O)Nc1ccc(F)cc1F,2,.,1,.,.,.,.
O=S(=O)(c1ccc(Br)s1)N1CCN(CCOc2ccccc2)CC1,-35,53*,43*,-28,11,?,20%
CN(CCNC(=O)c1ccc(CS(=O)(=O)c2c(Cl)cccc2Cl)o1)CCc1ccccc1,-5,0,31*,-31,-1,3%,8%
COc1ccc(CN2CCN(Cc3ccc4ccccc4c3)CC2)cc1OC,-16,5,1,-14,-5,.,.
Cc1ccccc1C(=O)c1cccn1CC(=O)NC1CCCC(C)C1C (configuration not stated),-2,-2,0,-14,-6,.,.
CC(=O)Nc1cccc(NC(=O)CSc2nc(C3CC3)nc3ccccc23)c1,-7,34*,0,-2,1,29%,14%
Cc1cc(C)c(S(=O)(=O)NC2CC(C)(C)NC(C)(C)C2)cc1C,2,15,30*,1,-3,9%,6%
